The text below walks through data of PubChem BioAssay AID504854 (Southern Research Specialized Biocontainment Screening …, 2011).

Results with a measured potency or affinity are listed apart. Active and inactive are the calls of the source. No rule for the calls is given here.

The experiment in a line: Vero cell cytotoxicity, dose response, cytotoxicity control for M. tuberculosis growth inhibitor project, Vero cells, purified and synthesized compounds, set 4 (AID 504854). Conditions: series mostly up to 100 µM; viability: at the top concentration.
In the case of `Cc1nc(SCc2ccccc2Cl)[nH]c(=O)c1C`, the “viability” value is 97.2% (inactive). For the compound `Cc1cnc(SCC(=O)NC2CCCCC2)[nH]c1=O`, the “viability” value is 86.8% (inactive). The same measure for `CN1CCC(NC(=O)CSc2nc3ccccc3c(=O)[nH]2)CC1`: 94.4% (inactive). As to `COc1ccc(NC(=O)CSc2nc3ccccc3c(=O)[nH]2)cc1`, the “viability” value is 86.4% (inactive). Consider `CCOC(=O)CSc1nc(C)c(C)c(=O)[nH]1`, for which the “viability” value is 95.6% (inactive). Next, `Cc1nc(SCC(N)=O)[nH]c(=O)c1C`: 92% (inactive); `COC(=O)c1ccc(CNc2c(N3CCCC3)c(=O)c2=O)cc1`: 93.3% (inactive). Consider `Cc1nc(SCC(=O)N(C)c2ccccc2)[nH]c(=O)c1C`, for which the “viability” value was 97% (inactive). For `CN(C)C(=O)CSc1nc2ccccc2c(=O)[nH]1`, the “viability” value is 105% (inactive). As to `O=C(CSc1ncccn1)NC1CCCCC1`, the “viability” value is 91.7% (inactive). As to `COc1cccc(NC(=O)CSc2nc3c(c(=O)[nH]2)CCC3)c1`, the “viability” value was 87.3% (inactive). Take `CC[N+](C)(CC)CCCCOc1ccc2c(c1)C(=O)c1cc(OCCCC[N+](C)(CC)CC)ccc1-2`: the “viability” value is 92.3% (inactive). Next, `Cc1[nH]c(=S)[nH]c(=O)c1C`: 92.8% (inactive); `NC(=O)CSc1nc2ccccc2c(=O)[nH]1`: 98.6% (inactive). Turning to `O=C(CSc1nc2ccccc2c(=O)[nH]1)N1CCOCC1`, the “viability” value is 84.2% (inactive). The same measure for `Cc1cc(=O)[nH]c(SCC(=O)NC2CCCCC2)n1`: 86.1% (inactive); for `Cn1c(SCC(=O)NC2CCCCC2)nc2ccccc2c1=O`: 95.2% (inactive); for `Nc1cc(=O)[nH]c(SCC(=O)NC2CCCCC2)n1`: 91.4% (inactive). `Cc1c[nH]c(=S)[nH]c1=O`: the “viability” value is 99.7% (inactive). With `CCSc1nc(C)c(C)c(=O)[nH]1`, the “viability” value was 94.9% (inactive).

Regarding `CCOC1OC(=O)C(Cl)=C1Nc1ccccc1C` (stereo not drawn), the “viability” value was 93.3% (inactive). As to `Cc1nc(SCC(=O)NCCC(C)C)[nH]c(=O)c1C`, the “viability” value was 89.4% (inactive). `Cc1cccc(/C=C/C(=O)c2ccc([N+](=O)[O-])o2)c1`: the “viability” value was 102% (inactive). On to `O=C(CSc1nc2ccccc2c(=O)[nH]1)NC1CCCCC1`, for which the “viability” value is 96.3% (inactive). For the compound `O=C(CSc1ccccn1)NC1CCCCC1`, the “viability” value was 93.5% (inactive).

With `Cc1ccc(NC(=O)COC(=O)CCc2c[nH]c3ccccc23)cc1[N+](=O)[O-]`, the “viability” value was 95.8% (inactive).

As for `Cc1cc(=O)[nH]c(=S)[nH]1`, the “viability” value was 108% (inactive). Regarding `O=C(CSc1nccc(=O)[nH]1)NC1CCCCC1`, the “viability” value is 90.6% (inactive).

As for `CCC(Sc1nc2ccccc2c(=O)[nH]1)C(=O)NC1CCCCC1` (stereo not drawn), the “viability” value was 97.8% (inactive). In the case of `O=c1[nH]c(=S)[nH]c2ccccc12`, the “viability” value is 94.9% (inactive).

As to `Nc1c(C(=O)NC2CCCCC2)nsc1C(=O)OCC(=O)NC1CCCCC1`, the “viability” value was 96.5% (inactive). Take `Cc1nc(SCC(=O)NC2CCCC2)[nH]c(=O)c1C`: the “viability” value is 106% (inactive). For the compound `CC(C)CCNC(=O)CSc1nc2ccccc2c(=O)[nH]1`, the “viability” value was 92.4% (inactive).
